Assay results published in publication PMC7862700, “An all-to-all approach to the identification of sequence-specific readers for epigenetic DNA modifications on cytosine”.

Tests used:
Assay in all cases: DAPPL (digital affinity profiling via proximity ligation, sequencing); 10 mM Tris-HCl pH 7.5, 50 mM NaCl, 1 mM DTT, 4% glycerol, room temperature, 30 min; GST-TFs on glutathione beads, 16-mer random dsDNA library, 0.1% formaldehyde crosslink after washing; high values mean tight binding
Details in all cases: protein: recombinant; tags: N-terminal GST; dsDNA, one strand shown
ETV1 = ETV1 (Homo sapiens, UniProt P50549 1-477)
Chain of ETV1 (P50549 whole entry, the tested form may be a part): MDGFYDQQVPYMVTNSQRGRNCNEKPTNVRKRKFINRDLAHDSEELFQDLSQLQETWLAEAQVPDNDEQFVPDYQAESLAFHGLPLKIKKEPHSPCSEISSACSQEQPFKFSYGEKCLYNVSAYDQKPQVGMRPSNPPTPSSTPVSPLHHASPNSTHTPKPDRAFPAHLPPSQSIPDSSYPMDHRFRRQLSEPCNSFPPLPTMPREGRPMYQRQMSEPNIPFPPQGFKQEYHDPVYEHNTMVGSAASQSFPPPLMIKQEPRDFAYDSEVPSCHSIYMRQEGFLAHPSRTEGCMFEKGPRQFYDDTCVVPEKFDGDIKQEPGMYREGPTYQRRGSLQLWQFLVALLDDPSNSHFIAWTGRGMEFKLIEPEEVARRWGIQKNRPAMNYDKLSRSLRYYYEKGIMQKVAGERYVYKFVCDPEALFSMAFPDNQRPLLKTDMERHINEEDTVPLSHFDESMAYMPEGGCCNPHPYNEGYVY
Outline: (§1)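 In yeast, human transcription factors were expressed with a GST fusion, then pulled down on glutathione beads and given DNA barcodes. Pooled with a tag-only sample, they were exposed to 200 nmole of a 16-mer random double-stranded DNA library (Tris/NaCl/DTT/glycerol buffer, room temperature, 30 min), washed, crosslinked with 0.1% formaldehyde, proximity-ligated using BsaI/T4 ligase for 1 h at 37 °C, PCR-amplified and read on an Illumina NextSeq500. Each hexamer's frequency of reads for a factor, divided by the matching frequency for the tag-only sample, gives the binding signal.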

ERF = target: T1, ERF (Homo sapiens, UniProt P50548 1-548)
T1 sequence: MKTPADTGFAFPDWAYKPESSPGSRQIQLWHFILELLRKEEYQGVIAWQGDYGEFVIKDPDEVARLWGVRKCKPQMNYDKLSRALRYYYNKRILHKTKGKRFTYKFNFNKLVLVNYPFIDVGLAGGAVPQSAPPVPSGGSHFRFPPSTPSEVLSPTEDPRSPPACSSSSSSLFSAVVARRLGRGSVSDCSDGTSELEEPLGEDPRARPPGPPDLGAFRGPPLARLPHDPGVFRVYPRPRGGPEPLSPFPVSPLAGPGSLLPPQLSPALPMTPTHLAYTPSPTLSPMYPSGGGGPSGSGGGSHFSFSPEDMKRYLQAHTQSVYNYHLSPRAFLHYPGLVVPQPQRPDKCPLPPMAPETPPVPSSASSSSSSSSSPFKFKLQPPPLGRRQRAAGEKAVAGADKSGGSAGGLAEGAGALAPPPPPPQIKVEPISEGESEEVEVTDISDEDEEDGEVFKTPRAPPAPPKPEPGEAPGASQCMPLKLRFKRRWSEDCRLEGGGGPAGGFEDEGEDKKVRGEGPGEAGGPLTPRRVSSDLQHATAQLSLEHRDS
Outline: as §1

ETV3L = target: T2, ETV3L (Homo sapiens, UniProt Q6ZN32 1-361)
T2 sequence: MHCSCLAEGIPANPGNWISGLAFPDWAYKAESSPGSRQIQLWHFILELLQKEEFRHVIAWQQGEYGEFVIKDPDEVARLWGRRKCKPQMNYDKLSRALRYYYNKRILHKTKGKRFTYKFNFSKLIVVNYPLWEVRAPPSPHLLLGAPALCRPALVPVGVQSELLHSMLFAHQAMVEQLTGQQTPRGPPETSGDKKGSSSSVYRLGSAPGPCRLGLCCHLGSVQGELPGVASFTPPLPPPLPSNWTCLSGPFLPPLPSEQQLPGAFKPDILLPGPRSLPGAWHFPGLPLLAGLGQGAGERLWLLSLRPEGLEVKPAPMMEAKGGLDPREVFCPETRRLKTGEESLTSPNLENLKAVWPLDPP
Outline: as §1

ETS2 = target: T3, ETS2 (Homo sapiens, UniProt P15036 1-469)
T3 sequence: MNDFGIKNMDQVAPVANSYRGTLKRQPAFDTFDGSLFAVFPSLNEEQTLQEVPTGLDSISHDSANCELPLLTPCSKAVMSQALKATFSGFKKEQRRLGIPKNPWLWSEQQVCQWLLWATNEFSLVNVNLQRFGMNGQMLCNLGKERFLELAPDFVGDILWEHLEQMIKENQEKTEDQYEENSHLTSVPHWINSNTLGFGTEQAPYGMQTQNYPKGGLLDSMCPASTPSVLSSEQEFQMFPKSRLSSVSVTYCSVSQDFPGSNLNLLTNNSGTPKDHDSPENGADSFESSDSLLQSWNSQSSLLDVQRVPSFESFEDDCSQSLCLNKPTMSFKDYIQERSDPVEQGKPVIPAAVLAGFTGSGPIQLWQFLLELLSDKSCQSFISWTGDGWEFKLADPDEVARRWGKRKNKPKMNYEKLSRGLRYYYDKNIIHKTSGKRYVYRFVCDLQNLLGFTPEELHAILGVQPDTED
Outline: as §1

SPDEF = target: T4, SPDEF (Homo sapiens, UniProt O95238 1-335)
T4 sequence: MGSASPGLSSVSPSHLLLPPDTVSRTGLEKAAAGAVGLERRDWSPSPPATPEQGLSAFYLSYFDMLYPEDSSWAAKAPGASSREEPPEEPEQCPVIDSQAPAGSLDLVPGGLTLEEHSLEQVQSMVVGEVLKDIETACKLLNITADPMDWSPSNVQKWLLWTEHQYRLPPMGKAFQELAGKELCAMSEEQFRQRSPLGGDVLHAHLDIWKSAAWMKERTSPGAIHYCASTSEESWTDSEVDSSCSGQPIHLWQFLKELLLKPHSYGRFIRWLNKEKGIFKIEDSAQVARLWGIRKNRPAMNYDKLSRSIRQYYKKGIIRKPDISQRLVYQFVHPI
Outline: as §1

ETV7 = target: T5, ETV7 (Homo sapiens, UniProt Q9Y603 1-341)
T5 sequence: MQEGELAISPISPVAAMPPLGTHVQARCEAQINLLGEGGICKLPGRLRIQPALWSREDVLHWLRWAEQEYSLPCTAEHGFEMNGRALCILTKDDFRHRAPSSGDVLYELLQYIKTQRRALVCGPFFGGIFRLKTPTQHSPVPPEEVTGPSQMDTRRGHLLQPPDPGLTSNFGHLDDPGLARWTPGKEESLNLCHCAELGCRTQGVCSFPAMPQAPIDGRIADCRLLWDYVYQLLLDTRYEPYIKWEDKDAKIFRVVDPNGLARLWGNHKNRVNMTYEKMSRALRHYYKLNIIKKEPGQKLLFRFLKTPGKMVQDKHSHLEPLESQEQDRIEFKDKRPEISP
Outline: as §1

ELF5 = target: T6, ELF5 (Homo sapiens, UniProt Q9UKW6-2 1-255)
T6 sequence: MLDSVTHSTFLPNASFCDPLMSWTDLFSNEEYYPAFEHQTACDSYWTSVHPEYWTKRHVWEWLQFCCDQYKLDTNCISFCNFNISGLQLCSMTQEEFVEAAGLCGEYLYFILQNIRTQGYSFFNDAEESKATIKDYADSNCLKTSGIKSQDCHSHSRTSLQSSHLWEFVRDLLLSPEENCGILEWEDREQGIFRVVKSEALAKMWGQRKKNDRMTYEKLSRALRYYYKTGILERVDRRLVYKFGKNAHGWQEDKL
Outline: as §1

ETV3 = target: T7, ETV3 (Homo sapiens, UniProt P41162-2 1-143)
T7 sequence: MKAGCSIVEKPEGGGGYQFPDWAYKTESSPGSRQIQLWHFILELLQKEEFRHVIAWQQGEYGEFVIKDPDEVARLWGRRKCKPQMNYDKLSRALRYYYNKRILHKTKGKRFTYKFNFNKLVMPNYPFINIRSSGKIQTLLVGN
Outline: as §1

ETV6 = ETV6 (Homo sapiens, UniProt P41212 1-452)
Chain of ETV6 (P41212 whole entry): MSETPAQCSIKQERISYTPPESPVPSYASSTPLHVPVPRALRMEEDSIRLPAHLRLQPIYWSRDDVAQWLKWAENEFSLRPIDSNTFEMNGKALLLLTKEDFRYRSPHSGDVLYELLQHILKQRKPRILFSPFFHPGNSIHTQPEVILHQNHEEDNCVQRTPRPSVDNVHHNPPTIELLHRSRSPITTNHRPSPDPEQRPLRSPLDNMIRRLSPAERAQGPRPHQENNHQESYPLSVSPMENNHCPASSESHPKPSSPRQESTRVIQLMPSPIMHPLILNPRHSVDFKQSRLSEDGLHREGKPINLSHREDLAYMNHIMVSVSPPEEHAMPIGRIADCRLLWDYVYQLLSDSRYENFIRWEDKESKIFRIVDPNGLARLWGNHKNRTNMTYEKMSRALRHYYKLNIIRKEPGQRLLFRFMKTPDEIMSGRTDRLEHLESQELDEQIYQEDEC
Outline: as §1

For TGCGAA, the binding signal (ETV1) was 1.19 fold enrichment (6-mer frequency, TF over GST control), the binding signal (ERF) was 1.07 fold enrichment (6-mer frequency, TF over GST control) and the binding signal (ETV3L) was 1.1 fold enrichment (6-mer frequency, TF over GST control). The binding signal (ETS2) was 1.1 fold enrichment (6-mer frequency, TF over GST control), the binding signal (SPDEF) was 1.2 fold enrichment (6-mer frequency, TF over GST control) and the binding signal (ETV7) was 1.18 fold enrichment (6-mer frequency, TF over GST control). The binding signal (ELF5) was 1.13 fold enrichment (6-mer frequency, TF over GST control), the binding signal (ETV3) was 1.16 fold enrichment (6-mer frequency, TF over GST control) and the binding signal (ETV6) was 1.09 fold enrichment (6-mer frequency, TF over GST control).
